# According to PubChem BioAssay (NCI):
# Compounds without any hit were thinned out: in the full panel of roughly 83,000, 20% have a hit.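 Method: cells in 96-well plates; compound added at one concentration; 48 h incubation; percent growth measured; values under 10 scored active.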 Unmarked numbers belong to inactive results. Activity calls are given as the source filed them.
# Tested on: HOP-62 NSCLC
# Assay: NCI-60 one-dose screen, 48 h (100 = growth as untreated, 0 = no growth, -100 = all killed)
# Conditions: 10 µM unless noted
row,Structure (SMILES),growth
1,Cc1ccc(C2CC(c3nc(-c4ccc(Cl)cc4)oc3C)=NN2C(=O)c2ccncc2)cc1 (stereo not given),99.3%
2,CSc1nc(C)c([N+](=O)[O-])c(N)n1,104%
3,[2H]C([2H])([2H])Oc1ccc(F)cc1/C=C/C(=O)/C=C(O)/C=C/c1cc(F)ccc1OC([2H])([2H])[2H],91.9%
4,COc1ccc(-c2nc3c(N)c(CO)cnc3s2)cc1,100%
5,O=S(=O)(NCCNc1nccc(-c2c(-c3ccc(F)c(O)c3)nc3sccn23)n1)c1ccc(F)cc1,48.3%
6,CCOC(=O)c1cnc2c(N=Nc3ccc(OC)cc3)c(N)nn2c1N,104%
7,COc1ccc(-c2nn(-c3ccccc3)cc2/C=C/C(=O)NNC(=O)Nc2ccc(C)cc2)cc1,102%
8,Oc1ccc(/C=C/c2ccc(O)cc2)cc1,71.4%
9,O=[N+]([O-])c1ccc(-c2cn3nc(-c4c[nH]c5ccccc45)sc3n2)cc1,94.6%
10,Oc1c(CN2CCOCC2)cc(COCc2ccccc2)c2cccnc12,10.7%
11,CCOC(=O)CC1CSC(Nc2ccccc2)=N1 (stereo not given),100%
12,CCc1n(Cc2ccc3ccccc3n2)cc[n+]1Cc1ccc2ccccc2n1,40.9%
13,O=P(O)(O)OCC1OC(n2cnc3c(NCc4ccco4)ncnc32)C(O)C1O (stereo not given),16%
14,COc1ccc(C2=CC(c3cc(OC)c(OC)c(OC)c3)n3ncnc3N2)cc1 (stereo not given),9.09% (active)
15,C/C=C(\C)C(=O)N[C@H]1C(O)C[C@]2(C)C3CC[C@@]4(C)C(CC[C@@H]4C(C)N(C)C)C3CCC2C1O (stereo not given in full),86.8%
16,COc1cc(-c2nc3sccn3c2-c2ccnc(NCCNS(=O)(=O)c3ccc(Cl)cc3)n2)ccc1F,34.7%
17,CCCn1cnc2c(c1=N)C(c1ccc(F)cc1)c1sc3c(F)cccc3c1O2 (stereo not given),52.4%
18,C#CCNC(=O)[C@]1(C)CCC[C@@]2(C)[C@H]1CC=C1C=C(C(C)C)CC[C@@H]12,98.7%
19,N[C@H]1CCC[C@@H]1NCCCCN1C(=O)c2cccc3cc([N+](=O)[O-])cc(c23)C1=O,38.4%
20,CC1C=CC(OC(=O)C(C)(O)CCC(O)(C(=O)OC2CC(O)C(C(C)C)CC2(C)O)C(C)C)(C(C)C)CC1 (stereo not given),-68.7% [4.63 µM] (active)

row,Structure (SMILES),growth
1,C=CC(=O)Nc1ccc(Nc2nccc(-c3ccc(N4CCCC4)c(C#N)c3)n2)cc1,19.2%
2,CC(=O)OC(c1ccccc1)C1CCOC1=O (stereo not given),99.2%
3,COC(=O)CCC/C=C\C[C@H]1C=CC(=O)/C1=C/C[C@@H](O)C/C=C\CC(F)(F)F,-12.4% (active)
4,N#CC1=C(N)Oc2ccc3ccccc3c2C1c1ccc([N+](=O)[O-])cc1 (stereo not given),81.8%
5,COc1cc(-c2nc3c(ncc4ccc(=O)n(-c5ccccc5)c43)s2)cc(OC)c1OC,88.6%
6,Cc1ccc(-c2csc(N(C(=O)N3CCN(c4cc5c(cc4F)c(=O)c(C(=O)O)cn5C4CC4)CC3)c3ccccc3)n2)cc1,4.78% (active)
7,O=c1cc(-c2ccccc2)[nH]c2ncc(-c3ccc(F)cc3)n12,67.7%
8,COc1cc(-c2nc3cc(Cl)c(Cl)cc3[nH]2)ccc1OCC(=O)N=Nc1c(O)[nH]c2ccc(Cl)cc12,-36.7% (active)
9,NC(=O)c1c(NC(=O)c2cccs2)sc2c1CCC(=O)C2,84.6%
10,O=C(Oc1ccc(CCl)cc1)c1ccccc1,-79.2% (active)
11,O=C(Cc1ccc(/C=C/C(=O)c2ncc[nH]2)cc1)Nc1cc(C(F)(F)F)cc(C(F)(F)F)c1,106%
12,Nc1ncnc2c1N=C(c1ccc3c(c1)OCO3)CC(c1cccc(Nc3ccnc4cc(C(F)(F)F)ccc34)c1)N2 (stereo not given),84.5%
13,COc1cccc(/C=N/NC(=O)c2ccccc2N2CCCC2)c1O,46.9%
14,CCNc1ccc(-c2nc3ccccc3n3cccc23)cc1,83.4%
15,CN(C)CCCNC(=O)c1cncnc1Nc1ccc(OCc2cccc(F)c2)c(Cl)c1,-56% (active)
16,O=C(NC1CC(F)C1)c1cc2cccnc2n1-c1ccc(Cl)c(Cl)c1 (stereo not given),98.9%
17,CN1CCN(c2ccc3nc4c(nc3c2C(F)(F)F)C(=O)c2ncccc2C4=O)CC1,-63.3% (active)
18,Cc1ccc(N2C(=O)CCC2=O)cc1,99.2%
19,CCN1C(=O)N(CC)C2C1NN=c1s/c(=C3\C(=O)N(CCC(C)C)c4ccccc43)c(=O)n12 (stereo not given),38.9%
20,CN(Cc1cnc2nc(N)nc(N)c2n1)c1ccc(C(=O)NC(CCC(=O)O)C(=O)O)cc1Br (stereo not given),33.5%

# Tested on: NCI-H460 lung
# Assay: as above
# Conditions: 10 µM unless noted
row,Structure (SMILES),growth
1,Cc1ccc(C2CC(c3nc(-c4ccc(Cl)cc4)oc3C)=NN2C(=O)c2ccncc2)cc1 (stereo not given),92.7%
2,CSc1nc(C)c([N+](=O)[O-])c(N)n1,104%
3,[2H]C([2H])([2H])Oc1ccc(F)cc1/C=C/C(=O)/C=C(O)/C=C/c1cc(F)ccc1OC([2H])([2H])[2H],88.6%
4,COc1ccc(-c2nc3c(N)c(CO)cnc3s2)cc1,97.6%
5,O=S(=O)(NCCNc1nccc(-c2c(-c3ccc(F)c(O)c3)nc3sccn23)n1)c1ccc(F)cc1,21.9%
6,CCOC(=O)c1cnc2c(N=Nc3ccc(OC)cc3)c(N)nn2c1N,103%
7,COc1ccc(-c2nn(-c3ccccc3)cc2/C=C/C(=O)NNC(=O)Nc2ccc(C)cc2)cc1,102%
8,Oc1ccc(/C=C/c2ccc(O)cc2)cc1,34.5%
9,O=[N+]([O-])c1ccc(-c2cn3nc(-c4c[nH]c5ccccc45)sc3n2)cc1,98%
10,Oc1c(CN2CCOCC2)cc(COCc2ccccc2)c2cccnc12,16.1%
11,CCOC(=O)CC1CSC(Nc2ccccc2)=N1 (stereo not given),109%
12,CCc1n(Cc2ccc3ccccc3n2)cc[n+]1Cc1ccc2ccccc2n1,34.8%
13,O=P(O)(O)OCC1OC(n2cnc3c(NCc4ccco4)ncnc32)C(O)C1O (stereo not given),12.6%
14,COc1ccc(C2=CC(c3cc(OC)c(OC)c(OC)c3)n3ncnc3N2)cc1 (stereo not given),0.735% (active)
15,C/C=C(\C)C(=O)N[C@H]1C(O)C[C@]2(C)C3CC[C@@]4(C)C(CC[C@@H]4C(C)N(C)C)C3CCC2C1O (stereo not given in full),30.7%
16,COc1cc(-c2nc3sccn3c2-c2ccnc(NCCNS(=O)(=O)c3ccc(Cl)cc3)n2)ccc1F,42.2%
17,CCCn1cnc2c(c1=N)C(c1ccc(F)cc1)c1sc3c(F)cccc3c1O2 (stereo not given),18.7%
18,C#CCNC(=O)[C@]1(C)CCC[C@@]2(C)[C@H]1CC=C1C=C(C(C)C)CC[C@@H]12,106%
19,N[C@H]1CCC[C@@H]1NCCCCN1C(=O)c2cccc3cc([N+](=O)[O-])cc(c23)C1=O,13.7%
20,CC1C=CC(OC(=O)C(C)(O)CCC(O)(C(=O)OC2CC(O)C(C(C)C)CC2(C)O)C(C)C)(C(C)C)CC1 (stereo not given),-69.3% [4.63 µM] (active)

row,Structure (SMILES),growth
1,C=CC(=O)Nc1ccc(Nc2nccc(-c3ccc(N4CCCC4)c(C#N)c3)n2)cc1,0.189% (active)
2,CC(=O)OC(c1ccccc1)C1CCOC1=O (stereo not given),109%
3,COC(=O)CCC/C=C\C[C@H]1C=CC(=O)/C1=C/C[C@@H](O)C/C=C\CC(F)(F)F,-47.2% (active)
4,N#CC1=C(N)Oc2ccc3ccccc3c2C1c1ccc([N+](=O)[O-])cc1 (stereo not given),93.3%
5,COc1cc(-c2nc3c(ncc4ccc(=O)n(-c5ccccc5)c43)s2)cc(OC)c1OC,84.3%
6,Cc1ccc(-c2csc(N(C(=O)N3CCN(c4cc5c(cc4F)c(=O)c(C(=O)O)cn5C4CC4)CC3)c3ccccc3)n2)cc1,5.91% (active)
7,O=c1cc(-c2ccccc2)[nH]c2ncc(-c3ccc(F)cc3)n12,47.4%
8,COc1cc(-c2nc3cc(Cl)c(Cl)cc3[nH]2)ccc1OCC(=O)N=Nc1c(O)[nH]c2ccc(Cl)cc12,5.88% (active)
9,NC(=O)c1c(NC(=O)c2cccs2)sc2c1CCC(=O)C2,87.5%
10,O=C(Oc1ccc(CCl)cc1)c1ccccc1,-47.5% (active)
11,O=C(Cc1ccc(/C=C/C(=O)c2ncc[nH]2)cc1)Nc1cc(C(F)(F)F)cc(C(F)(F)F)c1,93.7%
12,Nc1ncnc2c1N=C(c1ccc3c(c1)OCO3)CC(c1cccc(Nc3ccnc4cc(C(F)(F)F)ccc34)c1)N2 (stereo not given),90.7%
13,COc1cccc(/C=N/NC(=O)c2ccccc2N2CCCC2)c1O,20.9%
14,CCNc1ccc(-c2nc3ccccc3n3cccc23)cc1,88.8%
15,CN(C)CCCNC(=O)c1cncnc1Nc1ccc(OCc2cccc(F)c2)c(Cl)c1,-75.1% (active)
16,O=C(NC1CC(F)C1)c1cc2cccnc2n1-c1ccc(Cl)c(Cl)c1 (stereo not given),101%
17,CN1CCN(c2ccc3nc4c(nc3c2C(F)(F)F)C(=O)c2ncccc2C4=O)CC1,-56.6% (active)
18,Cc1ccc(N2C(=O)CCC2=O)cc1,99.7%
19,CCN1C(=O)N(CC)C2C1NN=c1s/c(=C3\C(=O)N(CCC(C)C)c4ccccc43)c(=O)n12 (stereo not given),5.57% (active)
20,CN(Cc1cnc2nc(N)nc(N)c2n1)c1ccc(C(=O)NC(CCC(=O)O)C(=O)O)cc1Br (stereo not given),16.7%
